PubChem BioAssay

target: Fibroblast growth factor 10 (Homo sapiens) (UniProt O15520); assay: FGF10 binders on small-molecule microarrays, primary screen, biochemical, small-molecule microarray, 635 nm fluorescence (AID 1102); details: FGF10 binding, fluorescence 635 nm, higher = more signal
Sequence (O15520 whole entry, looked up): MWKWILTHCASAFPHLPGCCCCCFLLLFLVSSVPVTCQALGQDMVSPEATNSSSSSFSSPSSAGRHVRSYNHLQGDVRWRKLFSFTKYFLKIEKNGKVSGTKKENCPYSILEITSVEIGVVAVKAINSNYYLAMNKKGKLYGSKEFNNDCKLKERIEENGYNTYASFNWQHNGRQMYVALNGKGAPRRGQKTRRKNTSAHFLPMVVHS

Compound	composite z-score
C[C@@H]1NC(=O)[C@@]23C(=O)N[C@@H](Cc4ccccc4)C2[C@H](C)[C@@]2(C)O[C@H]2C3/C=C/C/C=C\CNC(=O)[C@@H]2CCCN2C1=O (stereo partly specified)	0.0528
COCCOC(=O)N1C(=O)[C@@]2(c3cc(C#Cc4ccc(OC)cc4)ccc31)[C@H](C(=O)Nc1nc3ccccc3s1)[C@H]1C(=O)O[C@H](c3ccccc3)[C@H](c3ccccc3)N1[C@@H]2c1ccc(O)cc1	1.39
CN(C)C(=O)C1N=C(c2ccc(OCCCO)cc2)N(c2ccccc2)O1 (stereo unspecified)	1.5
O=C(NCC(F)(F)F)[C@@H]1c2ccccc2C(=O)N(Cc2ccc(OC(F)(F)F)cc2)[C@H]1c1ccc(CO)cc1	0.347
[N-]=[N+]=Nc1ccccc1[C@H]1OC(c2ccc(OCCCO)cc2)=N[C@@]1(Cc1ccccc1)C(=O)N1CCCCC1	1.45

test system: glycogen synthase kinase-3 (GSK3A per assay name; protocol says GSK3B); assay: GSK3 binders on small-molecule microarrays, primary screen, biochemical, small-molecule microarray, 635 nm fluorescence, GSK3A (AID 1103); details: small-molecule microarray binding, fluorescence 635 nm; higher = more signal; further: the record names both GSK3A and GSK3B

Compound	composite z-score
COCCOC(=O)N1C(=O)[C@@]2(c3cc(C#CC4=CCCCC4)ccc31)[C@H](c1ccccc1OCCO)N1[C@H](c3ccccc3)[C@H](c3ccccc3)OC(=O)[C@H]1[C@@H]2C(=O)Nc1nc2ccccc2s1	0.69
CCCNC(=O)[C@@H]1c2ccccc2C(=O)N(C(C)C)[C@H]1c1ccc(CO)cc1	-0.307
CCCCO[C@H]1C[C@H]2C(I)=C[C@@H]1C(=O)[C@]21CO1	-0.487
CC(C)(C)OC(=O)CC[C@]1(C(=O)NCC(O)CO)N=C(c2ccc(OCCCO)cc2)O[C@H]1c1ccccc1 (stereo partly specified)	0.206
C=CC[C@]1(C(=O)O)COC(c2ccc(OCCCO)cc2)=N1	0.156
CN1C(=O)C2C=CC(C(O)c3ccccn3)N(N(c3ccccc3)c3ccccc3)C2C1=O (stereo unspecified)	0.19
[N-]=[N+]=NCc1ccccc1C[C@@]1(C(=O)N2CCOCC2)N=C(c2ccc(OCCCO)cc2)O[C@@H]1c1ccccc1	1.28
CC(=O)NCCCC[C@@H]1NC(=O)[C@@H]2C[C@H](C(=O)NCCCC[N+](C)(C)C)[C@H](c3ccc(O)cc3)N2C1=O	0.301
C[C@H]1NC(=O)[C@@]23C(=O)N[C@@H](Cc4ccccc4)C2[C@H](C)[C@@]2(C)O[C@H]2C3/C=C/C/C=C\CNC(=O)[C@H](Cc2ccccc2)NC1=O (stereo partly specified)	0.138
[N-]=[N+]=Nc1ccccc1C[C@]1(C(N)=O)N=C(c2ccc(OCCCO)cc2)O[C@H]1c1ccccc1N=[N+]=[N-]	0.966
O=C1O[C@@H](c2ccccc2)[C@@H](c2ccccc2)N2[C@@H](c3ccc(O)cc3)[C@]3(C(=O)Nc4ccc(C#CC5=CCCCC5)cc43)[C@@H](C(=O)NC[C@H](O)c3ccccc3)[C@H]12	1.28
CCOC(=O)C1=CC[C@@H](c2ccccc2C(F)(F)F)N(S(=O)(=O)c2ccc(C)cc2)[C@H]1c1ccc(C#N)cc1	1.2
O[C@@H](Cc1ccccc1)[C@@H](/C=C/C1CC1)N(CC#Cc1ccccc1)Cc1cccc(Cl)c1	-1.01
CN(C)CCCCNC(=O)[C@@H]1C[C@@H]2C(=O)N[C@@H](Cc3ccccc3)C(=O)N2[C@@H]1c1cccc(OCCO)c1	0.727
COc1ccc([Si](C)(C)[C@@H]2[C@@H](CC(=O)N(CCO)Cc3ccccc3)O[C@]3(C(=O)N(c4ccccc4)c4ccccc43)[C@H]2C)cc1	0.629
CC=CC(O)C1C=CC2C(=O)N(c3ccccc3)C(=O)C2N1Nc1ccccc1F (stereo unspecified)	-0.352
C=CC1c2cc(O)c(OC)cc2CCN1Cc1cc2c(cc1Br)OCO2 (stereo unspecified)	-0.277
CC(C)C(CO)N1C(=O)[C@@H]2C3C(=O)OCCC/C=C\[C@H]3OC23C=CCN(C(C)(C)C)C(=O)[C@@H]13 (stereo partly specified)	0.0664

Compound	composite z-score
[N-]=[N+]=NCc1ccccc1C[C@@]1(C(=O)N2CCCCC2)N=C(c2ccc(OCCCO)cc2)O[C@@H]1c1ccccc1	0.0635
O=C1C[C@@](C(=O)NCCN2CCOCC2)(c2ccc([N+](=O)[O-])cc2)[C@@H](c2ccc(CO)cc2I)N1C1CCCCC1	1.15
COC(=O)c1c(CC[C@@H](CO)NC(=O)N2CCC[C@H]2Cn2cc(Cc3ccccc3)nn2)oc(C(C)=O)c1C(=O)OC	0.0908
O=C1NC(=O)C2C1C=CC(C(O)c1cccc3ccccc13)N2Nc1ccc(Cl)cc1Cl (stereo unspecified)	0.267
N#Cc1ccc(C(O)C2C=CC3C(=O)N(c4ccccc4)C(=O)C3N2Nc2ccccc2)cc1 (stereo unspecified)	-0.0985
COC(=O)[C@@]1(Cc2ccc(OC)cc2)[C@H]2c3cc(C(=O)N(C)C)n(C[C@H](O)CO)c3C[C@H]2CN1C(=O)c1ccccc1	0.0885
COc1cc(OC)c(C(O)C2C=CC3C(=O)N(c4ccccc4)C(=O)C3N2Nc2ccccc2)cc1Br (stereo unspecified)	0.176
COCCCNC(=O)[C@@]1(Cc2ccccc2N=[N+]=[N-])N=C(c2ccc(OCCCO)cc2)O[C@H]1c1ccccc1	1.28
C=C(C)C1CCC(C(O)C2C=CC3C(=O)N(C)C(=O)C3N2N2CCCCC2)CC1 (stereo unspecified)	1.3
Cc1ccc(S[C@]2(C(=O)O)CC(=O)N(C3Cc4ccccc4C3)[C@@H]2c2ccc(CO)cc2)cc1	-0.775
O=C1C2C=CC(C(O)c3ccc(Br)cc3)N(Nc3ccccc3F)C2C(=O)N1c1ccccc1 (stereo unspecified)	0.235
CC(C)(C)N1CC=CC23O[C@@H]4C=CCCOC(=O)C4[C@H]2C(=O)N(CCO)[C@@H]3C1=O (stereo partly specified)	-0.649
C=CCNC(=O)[C@H]1[C@@H]2C(=O)O[C@@H](c3ccccc3)[C@@H](c3ccccc3)N2[C@@H](c2ccc(O)cc2)[C@]12C(=O)N(C(=O)OCCOC)c1ccccc12	0.226
C[C@@H]1NC(=O)[C@@]23C(=O)N[C@@H](Cc4ccccc4)C2[C@H](C)[C@@]2(C)O[C@H]2C3/C=C/C/C=C\CNC(=O)[C@@H]2CCCN2C1=O (stereo partly specified)	-0.438
COCCOC(=O)N1C(=O)[C@@]2(c3cc(C#Cc4ccc(OC)cc4)ccc31)[C@H](C(=O)Nc1nc3ccccc3s1)[C@H]1C(=O)O[C@H](c3ccccc3)[C@H](c3ccccc3)N1[C@@H]2c1ccc(O)cc1	1.29
CN(C)C(=O)C1N=C(c2ccc(OCCCO)cc2)N(c2ccccc2)O1 (stereo unspecified)	1.13
O=C(NCC(F)(F)F)[C@@H]1c2ccccc2C(=O)N(Cc2ccc(OC(F)(F)F)cc2)[C@H]1c1ccc(CO)cc1	-0.285
[N-]=[N+]=Nc1ccccc1[C@H]1OC(c2ccc(OCCCO)cc2)=N[C@@]1(Cc1ccccc1)C(=O)N1CCCCC1	0.99
